Screening data: PubChem, National Center for Advancing Translational Sciences (NCATS)
IkB sig inh – IkB pathway inhibition in ABC-DLBCL cells | Potency, µM (series often up to 57.1 µM), inactives show at the highest dose IkBa stabilization activation | AID 445 | ABC-DLBCL IkBa-CBG/CBR dual luciferase ratio, 4 h; response scale: scaled: untreated 0%, proteasome inhibitor 100% | 110,000 tested, 0.04% active; active = well fitted curve in the direction sought with a large enough effect in the signal ratio, not every such curve was filed as active; inconclusive = small, poorly fitted or top-dose-only effect, or a change in a side signal; the % refers to the signal ratio;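 note: potency is the fitted concentration of half-maximal effect; the direction sought is a rising ratio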
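Luminescence ratio of IκBα-fused green versus native red beetle luciferase in OCI-Ly3 cells, 4 h post-doxycycline with compound; red signal alone, scaled from basal (0%) to zero light (-100%), flagged nonspecific or cytotoxic effects.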
HBB splice mod – alters splicing of the hemoglobin beta chain; HBB splicing reporter cell assay, activation; EGFP reporter with mutant IVS2-654 intron; response scale: normalised to 500 nM splice-correcting PNA; Potency, µM (highest dose often 46.1 µM), without a hit: at the top dose activation, hits mostly activators; 65,000 tested, 0.06% active; AID 925; note: potency is the fitted concentration of half-maximal effect; 0% is about no effect
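HeLa cells stably expressing EGFP interrupted by mutant beta-globin intron 2 (IVS2-654), 500/well in 2% FCS. Treated with compound for 2 days at 37C. Splicing correction scored as total well GFP intensity (488 nm excitation, 500-520 nm emission); 500 nM antisense PNA served as control.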
Epigenetic mod – epigenetic modulators derepressing GFP locus in mouse cells | Potency, µM (top dose mostly 46.1 µM), inactives show at the highest dose GFP derepression (activation) | mouse C127i GFP locus derepression, cytometry, 30 h | 68,000 tested, 0.09% active | AID 597; note: % of control where 0% means no effect
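Locus derepression in mouse mammary C127i cells whose integrated CMV-GFP reporter is normally silent; GFP expression after 30 h compound treatment was quantified by counting fluorescent cells.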
CRE-bla Fsk – modulators of forskolin-stimulated CRE signaling in CHO cells | Potency, µM (titrated, usually from 38.2 µM), inactives show at the top dose activity change, negative = inhibition, most hits filed as activators | CHO CRE-bla reporter (cAMP response element driving beta-lactamase), forskolin EC10, beta-lactamase ratio | 71,000 tested, 2.5% active; active = well fitted activation curve with a large enough effect in the signal ratio, with a control signal flat, not every such curve was filed as active; inconclusive = small, poorly fitted or top-dose-only effect, or effect the other way, or a change in a side signal; the % refers to the signal ratio; note: potency is the fitted concentration of half-maximal effect; % of control where 0% means no effect
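Forskolin analogue NKH 477 at EC10 stimulated CRE-driven beta-lactamase in CHO cells alongside compound dilution series. Beta-lactamase was measured with CCF4, excitation 405 nm, emission ratio 460/530 nm.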
ERK AVP inh – inhibitors of vasopressin-stimulated ERK signaling pathway; HEK293-V1b, vasopressin-stimulated pERK AlphaScreen; Potency, µM (highest dose often 57.5 µM), without a hit: at the highest dose activity, negative = inhibition, usual class: inhibitors; 72,000 tested, 0.99% active; AID 995; note: potency is the fitted concentration of half-maximal effect; % is set by controls: 0 for no effect and ±100 for the full control effect; nearly all actives have a fitted effect of over 55% in size
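V1b-HEK293 cells; cpd 30 min 37C; 25 nM vasopressin 5 min; lyse 10 min; AlphaScreen beads 5 hr RT. Normalized to DMSO basal and 25 nM vasopressin; AC50 by Hill fit.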
* hit, by the source's call; ? = inconclusive; . = not tested or not shown; ! = a repeat was not active; [ ] = dose if it differs, or a comment. The sample as a whole holds a higher share of hits than the screen did. Unless noted, calls come from the whole dose curve; as a rule, active = well fitted curve in the direction sought with a large enough effect; inconclusive = small, poorly fitted or top-dose-only effect, or another doubt; inactive = no such curve, though single readings can be large; an effect the other way counts as inactive or inconclusive.

SMILES	IkB sig inh	HBB splice mod	Epigenetic mod	CRE-bla Fsk	ERK AVP inh
COc1cccc(OC)c1C(=O)Nc1ccc(S(=O)(=O)Nc2nccc(C)n2)cc1	0.3%	.	.	.	.
Clc1ccc2nc(-c3ccccc3)[nH]c2c1	.	.	.	.	25.1µM*
COc1ccc(-c2noc(-c3ccc(C)cc3Cl)n2)cc1OC	0.0%	.	.	.	.
CCCCCn1c(=NC(C)=O)c(C#N)cc2c(=O)n3cccc(C)c3nc21	1.8%	4.8%[0.369 µM]	2.1%	3.98µM*	-7.2%
COc1ccc2[nH]c3nc(SC(C)C)nnc3c2c1	?	-0.3%[57.5 µM]	1.1%	?	-27.9%
O=C(NCc1ccccn1)C1COc2ccccc2O1 (configuration not stated)	-4.4%	-1.0%	2.9%	10µM*	?
O=C(Nc1ccc(Cl)cc1)Nc1ccc2c(c1)N1CCN=C1S2	-0.4%	0.4%[57.5 µM]	-2.1%	?	31.6µM*
CCCCn1c(SCc2ccccc2C#N)nc2c(sc3ccccc32)c1=O	-0.5%	.	.	.	.
COc1ccc(-c2c3c(=O)n(C)c(=O)n(C)c3c3c(-c4ccc(C)cc4)nc4ccccc4n23)cc1	1.2%	.	.	.	.
Cc1ccc(OCCN2CCN(C(=O)CCC(=O)Nc3nnc(C(C)C)s3)CC2)cc1	-3.4%	-2.8%	0.0%	-7.0%	1.4%
Cn1c(=O)c2c(nc(Br)n2CCCc2ccccc2)n(C)c1=O	?	0.5%[0.369 µM]	-2.1%	?	-22.3%
Cn1c(C(=O)NC2CCCCCC2)cc2c(=O)n(C)c3ccccc3c21	-1.8%	-0.6%	.	2.51µM*	18.9%
COc1ccc(C(c2nnnn2C2CCCCC2)N2CCN(c3ccc(OC)cc3)CC2)cc1 (configuration not stated)	0.6%	0.5%	1.2%	7.94µM*	-0.1%
CCNc1ncc2nc(-c3cccc(C#N)c3)c(=O)n(CCC#N)c2n1	-5.4%[11.4 µM]	0.3%	0.0%[9.22 µM]	2.51µM*	-24.0%
COc1ccc(-c2cc(C(F)(F)F)nc(NCc3ccco3)n2)cc1OC	-0.4%	2.6%	-1.6%	2.51µM*	-11.0%
C/C(N)=C(/C#N)C(=O)CSc1nnc(COc2ccccc2Cl)o1	0.8%	0.2%	0.4%	8.1%	-2.4%
Cc1nc2cnc(N(C)C)nc2n(C2CC2)c1=O	-0.7%[11.4 µM]	-0.1%	2.2%[9.22 µM]	10µM*	?
Cc1cc(C)nc(-n2nc(C)cc2NC(=O)CN2CCC(C)CC2)n1	-0.3%	-0.2%[57.5 µM]	0.0%	?	-3.2%
CCCCOc1ccccc1CC1C(=O)Nc2ccc(Br)cc21 (configuration not stated)	-3.2%	.	.	.	.
c1ccc(CCCNc2ncnc3nc[nH]c23)cc1	0.2%	0.9%	.	7.94µM*	.
CCOCCCn1c(=NC(C)=O)c(C(=O)OCC)cc2c(=O)n3ccccc3nc21	-1.0%	-0.2%[0.369 µM]	0.0%	12.6µM*	-20.1%
CCNc1ncc2nc(CCc3ccccc3)c(=O)n(Cc3cccc(OC)c3)c2n1	1.7%[11.4 µM]	0.0%	2.7%[9.22 µM]	?	10.1%
COCCn1c(=O)c(-c2ccc(F)c(F)c2)nc2cncnc21	0.8%[11.4 µM]	0.4%	5.0%[9.22 µM]	15.8µM*	-19.4%
COC(=O)c1ccccc1NC(=O)c1cc(C)nc2c1c(C)nn2-c1ccc(C)cc1	-4.0%	.	.	.	.
c1ccc(CN2CC[C@@H](CNc3ncnc4ccccc34)C2)cc1	1.3%[11.4 µM]	1.9%[9.22 µM]	-7.8%[9.22 µM]	-1.7%[7.6 µM]	-12.7%[11.5 µM]
SMILES	IkB sig inh	HBB splice mod	Epigenetic mod	CRE-bla Fsk	ERK AVP inh
CCOC(=O)c1c(C)[nH]c(C(=O)COC(=O)c2ccccc2NC(=O)c2ccco2)c1C	0.2%	0.0%[57.5 µM]	9.3%	2µM*	12.0%
CCn1c2ccccc2c2nnc(SCC(=O)NC(CC(C)C)C(=O)OC)nc21 (configuration not stated)	0.1%	2.1%	-2.2%	7.94µM*	-8.2%
O=c1cnc2cncnc2n1Cc1ccc(F)cc1	?	7.4%	2.7%[9.22 µM]	3.16µM*	-7.5%
COc1ccc(-c2nc3cnc(OC)nc3n(Cc3cccc(OC)c3)c2=O)cc1	1.9%[11.4 µM]	-0.9%	0.0%[9.22 µM]	2.51µM*	15.9%
CCCCn1c(Oc2cccc(C(=O)OC)c2)nc2c1c(=O)n(C)c(=O)n2C	-1.8%	.	.	.	.
CCOc1ccccc1CNC(=O)c1cc2cc(S(=O)(=O)N3CCCCC3)ccc2n1C	-0.3%	.	.	.	.
COc1ncc2nc(-c3ccc(F)cc3)c(=O)n(C3CC3)c2n1	2.9%[11.4 µM]	0.0%	-2.7%[9.22 µM]	3.4%	-21.9%
C=CCNc1nc(NCc2ccco2)nc(OCC)n1	?	.	-0.3%	?	25.1µM*
COc1ccc(C(c2nnnn2C2CCCC2)N2CCC(C)CC2)cc1 (configuration not stated)	3.8%	.	0.0%	2.2%	7.7%
C=CCn1c(SCC(=O)c2ccc(CNC(C)=O)o2)nc2scc(C3CC3)c2c1=O	0.4%	-0.7%	1.2%	7.94µM*	4.8%
COc1cc2c(C(=O)NCc3ccccn3)cn(C)c(=O)c2cc1OC	-1.0%	-1.1%	1.2%	5.01µM*	-8.8%
CS(=O)(=O)N1CCC2(CC1)CN(c1cccc(-c3ccccc3)c1)C2	-1.8%[11.4 µM]	2.4%	-2.3%[9.22 µM]	12.0%	-12.1%
CCCn1c(-c2ccc(F)cc2)nc2c(NCCN(CC)CC)nc(C)nc21	.	-0.2%	.	9.3%	-4.3%
Cc1ccc(Cn2c(N3CCCCCC3)nc3c2c(=O)[nH]c(=O)n3C)cc1	1.5%	-0.1%[57.5 µM]	-2.3%	?	15.8µM*
CCC(C)NC(=O)c1cn(C)c(=O)c2cc(OC)c(OC)cc12 (configuration not stated)	0.6%	-0.8%	-5.3%	3.16µM*	-9.4%
O=C(OC[C@@H](O)CO)c1ccccc1Nc1ccnc2cc(Cl)ccc12	1.3%[25.6 µM]	-0.4%[20.6 µM]	2.2%[20.6 µM]	?	?
Cc1cccn2cc(CCNS(=O)(=O)c3ccc4c(c3)OCCO4)nc12	0.6%	0.9%	.	10µM*	.
COc1cccc(-c2cc(C(F)(F)F)nc(NCc3ccco3)n2)c1	?	-1.5%	2.3%	15.8%	197.7%
CCOC(=O)c1[nH]c2ccccc2c1NC(=O)c1c(F)cccc1F	6.6%	.	.	.	.
O=c1[nH]c2c(s1)C(c1ccccc1)C1C3CCC(C3)C1S2 (configuration not stated)	?	-0.9%	3.6%	10µM*	3.1%
COc1ccc(-c2nc(CS(=O)(=O)CC(=O)NCCc3cc(OC)ccc3OC)c(C)o2)cc1	-1.5%	-0.2%	5.5%	2.8%	19.0%
COc1ccc(Oc2ncc3ncc(=O)n(-c4ccc(OC)cc4)c3n2)cc1	-0.5%[11.4 µM]	1.2%	13.5%[9.22 µM]	-17.5%	-1.9%
